Assay results published in ChEMBL document CHEMBL1157539, “Thousands of chemical starting points for antimalarial lead identification” (Nature, 2010).

Each compound was assayed on Plasmodium falciparum (assay: GSK_TCMDC: Inhibition of Plasmodium falciparum Dd2 in whole red blood cells, using parasite LDH activity as an index of growth. Test compounds present at 2uM).
Format: functional

First: O=c1cc(NCC2(CNCc3cn(Cc4ccccc4)c4ccccc34)CCCCC2)[nH]c2ccccc12
Second: O=C(Nc1cccc(C(F)(F)F)c1)c1cccc(S(=O)(=O)NCC2CCCN(Cc3ccccc3)C2)c1.O=C(O)C(F)(F)F (centres undefined)
The Inhibition of the first is higher: 56% for the first, 3% for the second.

First: COc1cc2nc(N3CCC(CNC(=O)c4ccc(-c5ccc(C#N)cc5)cc4)CC3)nc(N)c2cc1OC
Second: COc1ccc(-c2ccc(NC(=O)c3ccc(C#N)cc3)cc2)cc1CN(C)CCN(C)C.O=C(O)C(F)(F)F
The Inhibition of the first is higher: 99% for the first, 58% for the second.

Compared with `CC(C)NCc1ccc(-c2ccc(NS(=O)(=O)c3cccc4cccnc34)cc2)cc1.O=C(O)C(F)(F)F`, `COC(=O)c1ccc(-c2ccc(-c3cccnc3)cc2C)cc1` is higher in Inhibition: 45% for the first, 98% for the second.

Going from `CN(C)CC1CCCN1Cc1ccccc1-c1cnn(C)c(=O)c1Oc1ccc(F)cc1.O=C(O)C(F)(F)F` (centres undefined) to `COc1ccc2nccc([C@@H](O)CN3CCC(NCCc4c[nH]c5ccccc45)CC3)c2c1.O=C(O)C(=O)O`, the Inhibition rises from 19% to 77%.

Going from `CCC(c1ccccc1)c1nn2c(-c3cccs3)nnc2s1` (centres undefined) to `CC[C@H]1CN(Cc2ccccc2Br)CC[C@H]1CCCc1ccnc2ccc(O)cc12`, the Inhibition falls from 95% to 2%.

Compared with `Cc1nc(C)c(-c2ccc(-c3ccc(F)cc3)cc2)c(O)c1Br`, `O=[N+]([O-])c1cc(/C=N/Nc2nc3nonc3nc2Nc2ccc(F)cc2)c(Cl)cc1Cl` is lower in Inhibition: 52% for the first, 13% for the second.

Compared with `COc1ccc2ncc(F)c(CCN3CC[C@@H](CNCc4nc5c(cc4C)SCC(=O)N5)C3)c2n1.Cl`, `COc1ccccc1N1CCN(CCCCNC(=O)c2ccc(NC(=O)c3cc4ccccc4o3)cc2)CC1` is lower in Inhibition: 42% for the first, 2% for the second.
